# Bioassay records as filed in PubChem.
# LYPLA1 counter: counter-screen for PME1 inhibitors: inhibitors of human LYPLA1; O75608; recombinant LYPLA1, FP-Rh probe fluorescence polarization; inhibition, % at 5.9 µM; 0.16% of 320,000 active;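 active means inhibition above the mean of all tested compounds plus 3 SD, set per campaign, cut at about 14% in these data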;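 further: inhibitors block serine hydrolase probe labeling of LYPLA1 so polarization falls; 0% = enzyme with DMSO and 100% = wells lacking LYPLA1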
# PAFAH2 FP inh: inhibitors of human PAFAH2. recombinant PAFAH2, FP-rhodamine activity probe, fluorescence polarization. inhibition, % at 3.39 µM. 0.99% of 340,000 active. AID 492956;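 active means inhibition above the mean over all tested compounds plus 3 SD, cut at about 30% in these data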;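 further: inhibitors block probe labeling of enzyme so polarization drops; 0% = enzyme with DMSO and 100% = wells lacking PAFAH2 protein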
# pPAFAH FP inh: pPAFAH (human) enzyme inhibition | Q13093 | recombinant pPAFAH, FP-rhodamine probe fluorescence polarization | inhibition, % at 3.39 µM | 1.5% of 330,000 active;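 active means inhibition above the mean inhibition across the screen plus 3 SD, cut at about 25% in these data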;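 further: inhibitors block binding of the rhodamine activity-based probe so polarization drops; 0% = enzyme with DMSO and 100% = wells lacking pPAFAH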
# Target sequence (Q13093 whole entry, looked up): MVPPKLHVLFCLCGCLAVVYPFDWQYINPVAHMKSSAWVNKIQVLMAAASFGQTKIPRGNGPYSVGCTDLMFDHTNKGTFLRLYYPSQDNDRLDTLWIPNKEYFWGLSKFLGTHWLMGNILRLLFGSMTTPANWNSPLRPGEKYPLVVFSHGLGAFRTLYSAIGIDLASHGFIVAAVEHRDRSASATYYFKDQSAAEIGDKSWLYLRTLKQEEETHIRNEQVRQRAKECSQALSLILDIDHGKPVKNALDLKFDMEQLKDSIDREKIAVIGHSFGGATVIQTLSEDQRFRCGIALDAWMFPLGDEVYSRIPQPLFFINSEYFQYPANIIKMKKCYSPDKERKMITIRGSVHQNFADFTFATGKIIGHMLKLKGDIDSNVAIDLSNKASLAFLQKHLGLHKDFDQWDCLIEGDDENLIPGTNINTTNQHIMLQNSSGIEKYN
# PAFAH1B2 FP inh: inhibitors of human PAFAH1B2. inhibition, % at 3.39 µM. 1.2% of 340,000 active. recombinant PAFAH1B2, FP-rhodamine activity probe, fluorescence polarization. P68402;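 active means inhibition above the mean of all tested compounds plus 3 SD, cut at about 24% in these data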;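 further: 0% = enzyme with DMSO and 100% = wells lacking PAFAH1B2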
# PAFAH1B3 inh: inhibitors of human PAFAH1B3; inhibition, % at 3.39 µM; Q15102; recombinant PAFAH1B3, FP-rhodamine probe, fluorescence polarization; AID 492972; 0.28% of 340,000 active;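 active means inhibition above the screen-wide average of all tested compounds plus 3 SD, cut at about 25% in these data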;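 further: 0% = enzyme with DMSO only and 100% = wells lacking PAFAH1B3 protein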
# LYPLA2 counter: blocks human lysophospholipase 2, a PME1 counter-screen | O95372 | recombinant LYPLA2, FP-Rh probe fluorescence polarization | inhibition, % at 5.9 µM | 0.38% of 320,000 active;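 active means inhibition above the screen-wide mean plus 3 SD, limit set per campaign, cut at about 26% in these data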;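 further: 0% = LYPLA2 with DMSO and 100% = wells lacking LYPLA2 enzyme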
# PAFAH2 FP conf: PAFAH2 (human) inhibition, confirmed; shares compounds with PAFAH2 FP inh; recombinant PAFAH2, FP-rhodamine activity probe, fluorescence polarization; inhibition, % at 3.39 µM; 65% of 2,300 active; AID 493030;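 active means mean inhibition over three repeats above a set limit taken from the earlier primary screen, cut at about 30% in these data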;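 further: inhibitor blocks binding of rhodamine activity probe so polarization falls; 0% = enzyme with DMSO and 100% = wells lacking PAFAH2 protein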
# An asterisk follows results filed as active; / = no result given. Only some compounds are listed: those with a hit (about 2.9% of all), similar ones and a draw of the others.
SMILES,LYPLA1 counter,PAFAH2 FP inh,pPAFAH FP inh,PAFAH1B2 FP inh,PAFAH1B3 inh,LYPLA2 counter,PAFAH2 FP conf
CN1C(C)(C)CC(=NOC(=O)c2ccccc2)CC1(C)C,3,3,-3,1,1,3,/
Cc1ccc2nc(SCC(=O)Nc3ccc(F)cc3)nc(=O)n2c1,-3,4,5,3,5,4,/
COCCOC(=O)c1c(C)n(C)c2ccc(OC(=O)c3ccco3)cc12,0,-2,0,4,-10,-1,/
CCN(CC)c1ccc2c(c1)oc(=O)c1c(Cl)cc(=O)oc12,-2,36*,8,21,14,7,24
Cc1c(NC(=O)Cn2nc(C(F)(F)F)c3c2CCCC3)c(=O)n(-c2ccccc2)n1C,-2,6,1,6,3,1,/
Cc1c(NC(=O)CC(=O)Nc2c(C)n(C)n(-c3ccccc3)c2=O)c(=O)n(-c2ccccc2)n1C,-1,4,3,5,3,8,/
CC(=O)Nc1ccc(C(=O)OCC(=O)NCc2ccccc2)cc1,-2,55*,-6,2,8,2,46*
Cc1c(OCC(=O)N[C@@H](Cc2ccccc2)C(=O)O)ccc2c3c(c(=O)oc12)CCC3,3,5,8,5,2,5,/
COc1ccc(C(=O)OCC(=O)Nc2cccc(C(C)=O)c2)c(OC)c1OC,1,83*,10,0,8,0,86*
O=C(COC(=O)c1cccnc1Cl)NC1CCCCC1,/,72*,2,6,6,/,49*
CCOc1cc(C(=O)OCC(=O)NC(C)c2ccccc2)ccc1OCC(=O)N1CCOCC1 (stereo unspecified),-2,92*,6,8,1,0,71*
C=CCOc1ccc(/C(O)=C2\C(=O)C(=O)N(CCCOC)C2c2ccncc2)cc1 (stereo unspecified),2,-5,3,4,10,13,/
CC(C)C(Cl)=NOC(=O)Nc1ccc(S(N)(=O)=O)cc1,/,47*,/,8,6,/,39*
O=C1OC(c2ccc3c(c2)OCO3)N(C(=O)c2ccc(Cl)c(Cl)c2)c2ccccc21 (stereo unspecified),-2,48*,-11,5,0,0,47*
COc1cc(OC)c(N(C)S(=O)(=O)c2cccc(C(=O)OCC(=O)N(C)C3CCCCC3)c2)cc1Cl,/,40*,/,0,-7,/,27
CC(C)(C)c1ccc(OCc2ccc(C(=O)N3CCOCC3)o2)cc1,0,-1,4,-1,4,3,/
Cc1sc2ncnc(SCC(=O)Nc3ncccc3O)c2c1C,-3,66*,20,-4,5,1,53*
C/C(CC(=O)N1CCN(C=O)CC1)=N\NC(=O)c1ccc([N+](=O)[O-])cc1,2,-4,1,0,-3,1,/
O=C(COC(=O)/C=C/c1cccc(Cl)c1)Nc1ccccc1-c1ccccc1,-8,/,1,/,/,-8,/
Cc1cc(C)c(S(=O)(=O)NCCc2cc3ccc(C)c(C)c3[nH]c2=O)c(C)c1,-2,16,0,10,12,-3,/
Cc1ccc(-n2c(=S)[nH]c3sc4c(c3c2=O)CCC4)cc1,3,15,6,8,6,-1,/
O=C(COC(=O)c1cccc(S(=O)(=O)N2CCN(c3ccccc3)CC2)c1)NCC1CCCO1 (stereo unspecified),-1,16,11,8,-7,1,/
Cc1ccc(S(=O)(=O)N2CCCCC2)cc1NC(=O)COC(=O)c1c(F)cccc1F,1,38*,6,-3,7,-4,23
O=C(NCCc1ccc(O)cc1)c1ccc(Cl)cc1,5,0,0,5,7,4,/
Clc1cc(NCc2ccccc2)ncn1,3,-1,5,4,-7,5,/
SMILES,LYPLA1 counter,PAFAH2 FP inh,pPAFAH FP inh,PAFAH1B2 FP inh,PAFAH1B3 inh,LYPLA2 counter,PAFAH2 FP conf
Cc1ccc(C(=O)O/N=C(\c2ccccc2)c2cccnc2)cc1,-6,73*,15,3,6,7,80*
COc1ccc(C2CC(c3cccc(Cl)c3)n3nc(N)nc3N2)cc1 (stereo unspecified),2,-7,4,4,8,6,/
O=c1[nH]nc(CNc2ccc(C(F)(F)F)cc2)c2ccccc12,-5,50*,3,1,-1,0,34*
CS(=O)(=O)N(Cc1ccccc1)c1ccc(C(=O)N2CCOCC2)cc1,2,10,-9,8,2,-1,/
NC(=O)CN(c1ccccc1)C1SC(=O)N(Cc2ccccc2)C1=O (stereo unspecified),2,0,1,13,-8,-3,/
NC(=O)c1ccc(N=Nc2c(O)c3ccccc3[nH]c2=O)cc1,1,/,9,/,/,1,/
CC(=O)Nc1cc(NC(C)=O)c(CC(C)C)s1,-1,-2,5,-1,2,1,/
CCOc1ccc(NC(=O)COC(=O)c2ccc3c(c2)OCCO3)cc1,-3,60*,10,-2,4,0,54*
CC12CC3(C)CC(C)(C1)CC(C(=O)NCc1cccnc1)(C2)C3,-3,-5,-4,-6,14,2,/
C/C=C/C(=O)OCC(=O)Nc1ccc(OC)c(Cl)c1,-2,39*,6,-3,5,1,29
CC(C)=CC(=O)OCC(=O)Nc1ccccc1Cl,-4,51*,8,6,5,6,40*
COc1cc(C(=O)OCC(=O)Nc2cccc(S(=O)(=O)N3CCCC3)c2)ccc1OCC(C)C,-21,45*,3,-7,0,-41,45*
CN(c1ccc(OCC(=O)OCC(=O)Nc2ccccc2)cc1)S(=O)(=O)c1ccc(F)cc1,-4,-8,7,2,4,-2,/
COc1cc(/C=C/C(=O)OCC(=O)N2CCCc3ccccc32)ccc1O,/,51*,5,2,6,/,41*
O=C(CCl)NN1C(=O)NC2(CCCCC2)C1=O,2,7,3,-3,5,-1,/
Cc1ccc(N2C(=O)CC(Sc3ccccc3C(=O)O)C2=O)cc1 (stereo unspecified),-2,92*,4,0,2,-1,-8
O=C(O/N=C1\CCS(=O)(=O)c2sccc21)C1CC1,4,81*,7,-1,2,5,84*
O=C1NN(c2ccccc2)C(=O)/C1=C\c1cccc(OC(=O)c2cccs2)c1,-2,27,14,19,7,8,/
O=C(NC1CC1)C1CCN(C2CCN(C(=O)/C=C/c3cccs3)CC2)CC1,-1,3,1,3,7,4,/
COc1ccccc1Nc1nc(N)nc(CSC(=S)N2CCCCC2)n1,-1,37*,0,1,2,2,26
O=C(COC(=O)C1CCC1)Nc1ccc(Oc2ccccc2)cc1,-5,1,10,5,7,2,/
O=S(=O)(NCCN1CCCC1)c1ccc(C(F)(F)F)cc1,-3,8,3,8,11,1,/
